Reference: PubChem BioAssay (NCATS)
Results filed as inconclusive are left out. The source made the active and inactive calls. Calls follow the shape of the dose curve; as a rule, active = well fitted inhibition curve with a large enough effect; inconclusive = small, poorly fitted or top-dose-only effect; inactive = flat fitted curve, though single readings scatter.

Tests used:
Experiment in all cases: qHTS profiling for inhibitors of Plasmodium falciparum proliferation (AID 504749); also: nearly all actives have a fitted effect of over 60% in size
Details in all cases: P. falciparum in erythrocytes, SYBR Green DNA, 72 h; series mostly up to 28.7 µM
CP315 = test system: CP315
Method in brief: (§1)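 SYBR Green fluorescence (ex 485 nm, em 535 nm) reports parasite DNA after 72 h compound exposure of infected red cells at 0.3% parasitemia, 2.5% hematocrit; signal normalized to 0.29 uM artemisinin and vehicle wells.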

CP325 = test system: CP325
Method in brief: as §1

CP329 = test system: CP329
Method in brief: as §1

CP335 = test system: CP335
Method in brief: as §1

DFO2036 = test system: DFO2036
Method in brief: as §1

DIV14 = test system: DIV14
Method in brief: as §1

DIV17 = test system: DIV17
Method in brief: as §1

DIV30 = test system: DIV30
Method in brief: as §1

Dd2 = test system: Dd2
Method in brief: as §1

ECU = test system: ECU
Method in brief: as §1

Measured: Potency
Potency is read from the fitted curve at half-maximal effect.

C/C(=C\c1csc(C)n1)[C@@H]1C[C@@H]2O[C@]2(C)CCC[C@H](C)[C@H](O)[C@@H](C)C(=O)C(C)(C)[C@@H](O)CC(=O)O1
active: CP315 2.4 nM | CP325 2.7 nM | CP329 3.4 nM | CP335 1.2 nM | DFO2036 3.2 nM | DIV14 3.4 nM | DIV17 3.4 nM | DIV30 4.8 nM | Dd2 1.3 nM | ECU 4.5 nM

O=C1C2CC=CCC2C(=O)N1SC(Cl)(Cl)Cl (stereo not given)
inactive: all assays above

CCC1(c2ccccc2)C(=O)NC(=O)N(C(=O)c2ccccc2)C1=O (stereo not given)
not listed: DIV17
inactive: all other assays above

CCCCCl
inactive: all assays above

CC(=O)OC1CN2CCC1CC2 (stereo not given)
inactive: all assays above

ClC=C(Cl)Cl
inactive: all assays above

ClC1C(Cl)C(Cl)C(Cl)C(Cl)C1Cl (stereo not given)
not listed: DIV14
inactive: all other assays above

N#CN
not listed: DIV30
inactive: all other assays above

CCC1(CC)C(=O)NC(=O)N(C)C1=O
not listed: DIV17
inactive: all other assays above

CCCCCCCCOC(=O)c1ccccc1C(=O)OCCCCCCCC
inactive: all assays above

FC(F)OC(F)(F)C(F)Cl (stereo not given)
inactive: all assays above

CCC(C)(S(=O)(=O)CC)S(=O)(=O)CC
inactive: all assays above

CCCCNCC(O)c1ccc(O)cc1 (stereo not given)
inactive: all assays above

COCC(C)N(C(=O)CCl)c1c(C)csc1C (stereo not given)
not listed: DIV30
inactive: all other assays above

COC([CH2][Hg])CNC(=O)c1ccccc1OCC(=O)O (stereo not given)
inactive: all assays above

CC(=O)OO
inactive: all assays above

CCCC(C)(COC(N)=O)COC(=O)NC1CC1 (stereo not given)
inactive: all assays above

N#CC1(N2CCCCC2)CCCCC1
inactive: all assays above

[O]=[Cd]
inactive: all assays above

C#CC(C)(O)CC (stereo not given)
inactive: all assays above

O=c1[nH]c(=O)n(Cl)c(=O)n1Cl
inactive: all assays above

CCON=O
inactive: all assays above

O=P(O)(O)C(Cl)(Cl)P(=O)(O)O
inactive: all assays above

O=C(CS(=O)C(c1ccccc1)c1ccccc1)NO (stereo not given)
inactive: all assays above
